A short description of test [1]: qHTS assay to identify small molecule antagonists of the sonic hedgehog signaling (Shh) pathway (AID 1259369; calls by dose curve; further: nearly all actives have a fitted effect of over 45% in size; further: potency means the concentration at half of the fitted maximal effect). In short, it runs like this: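 Inhibition of Shh signalling is measured as reduced Gli1-response-element firefly luciferase output in an NIH/3T3-derived stable reporter clone stimulated with conditioned medium for 24hr.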
(In general: qHTS replaces the single test concentration by a dilution series.)

The target of test [2] is Estrogen receptor beta (Homo sapiens) (UniProt Q92731). In words: qHTS assay to identify small molecule agonists of the estrogen receptor beta (ER-beta) signaling pathway (AID 1259377; active means well fitted activation curve with a large enough effect in the signal ratio in the repeat runs, not every such curve was filed as active; the % refers to the signal ratio). In short, it runs like this: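 ER-beta-UAS-bla HEK293T (GripTite) cells carrying a UAS-driven beta-lactamase reporter, in medium with 2% charcoal-stripped FBS, were exposed to compounds for 16 hr at 37C; LiveBLAzer B/G FRET substrate was then added and fluorescence read after 2 hours at room temperature.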
Estrogen receptor beta (Homo sapiens), sequence (Q92731 whole entry, looked up): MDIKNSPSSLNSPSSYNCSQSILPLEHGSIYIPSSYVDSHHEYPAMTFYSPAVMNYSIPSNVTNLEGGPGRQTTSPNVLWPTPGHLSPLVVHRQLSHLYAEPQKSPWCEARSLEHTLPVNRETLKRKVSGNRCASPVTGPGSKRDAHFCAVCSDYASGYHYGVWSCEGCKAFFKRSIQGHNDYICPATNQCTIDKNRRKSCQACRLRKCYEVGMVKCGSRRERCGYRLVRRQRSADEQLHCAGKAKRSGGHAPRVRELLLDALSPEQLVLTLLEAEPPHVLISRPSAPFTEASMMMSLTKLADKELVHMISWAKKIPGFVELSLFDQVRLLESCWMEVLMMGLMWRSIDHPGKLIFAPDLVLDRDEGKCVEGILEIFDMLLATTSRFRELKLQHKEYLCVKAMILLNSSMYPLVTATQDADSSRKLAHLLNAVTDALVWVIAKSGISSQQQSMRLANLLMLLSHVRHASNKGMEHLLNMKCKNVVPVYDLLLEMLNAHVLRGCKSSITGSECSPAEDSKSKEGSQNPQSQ

Test [3] shares this target. Briefly: qHTS assay to identify small molecule antagonists of the estrogen receptor beta (ER-beta) signaling pathway (AID 1259378; active means well fitted inhibition curve with a large enough effect in the signal ratio in the repeat runs, not every such curve was filed as active; the % refers to the signal ratio). In short, it runs like this:
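ER-beta-UAS-bla HEK293T (GripTite) cells in 2% charcoal-stripped FBS medium were preincubated 6 hr at 37C, dosed with compound, then stimulated with 1 nM E2 (final) for 16 hr; beta-lactamase reporter read by B/G FRET fluorescence after 2 hr substrate loading.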

Test [4] can be described thus: qHTS assay to identify small molecule agonists of the androgen receptor (AR) signaling pathway in the presence of an antagonist - cell viability counter screen (AID 1259379). Further: nearly all actives have a fitted effect of over 25% in size. Further: potency means the concentration at half of the fitted maximal effect. In short, it runs like this: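 Fluorescence from CellTiter-Fluor, added after 15 hr and read 1 hr later, gave cell viability. Cells were MDA-kb2 exposed to compounds (15 concentrations) in the presence of 3.0uM nilutamide at 37C, 0% CO2.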

The nature of test [5]: qHTS assay to identify small molecule agonists of the estrogen receptor beta (ER-beta) signaling pathway - cell viability counter screen (AID 1259380). Further: nearly all actives have a fitted effect of over 30% in size. Further: potency means the concentration at half of the fitted maximal effect. In short, it runs like this:
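Same-well viability counter screen. Cells: ER-beta-UAS-bla HEK293T, plated 6 hr before compound, in 2% charcoal-stripped FBS. Compound exposure 16 hr, 37C; viability by CellTiter-Glo luminescence after 30 min at room temperature.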

Test [6] in a line: qHTS assay to identify small molecule antagonists of the estrogen receptor beta (ER-beta) signaling pathway - cell viability counter screen (AID 1259382). Further: series mostly up to about 92 µM; nearly all actives have a fitted effect of over 55% in size. In short, it runs like this:
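Following a 6 hr plating period, HEK293T cells carrying a UAS-driven beta-lactamase reporter under ER-beta control received compounds and 1nM E2 (final). After 16 hr at 37C and 2 hr substrate loading, CellTiter-Glo luminescence indicated viability.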

The target of test [7] is Estrogen receptor (Homo sapiens) (UniProt P03372). Briefly: qHTS assay to identify small molecule agonists of the estrogen receptor alpha (ER-alpha) signaling pathway in the presence of an antagonist (AID 1259383; calls by dose curve; further: nearly all actives have a fitted effect of over 15% in size; further: potency means the concentration at half of the fitted maximal effect; on activation: top concentration of the series differs between compounds). The essentials: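 Cells are hormone-deprived for 5 days (charcoal-stripped FBS, no phenol red), plated for 24hr, spiked with 10.0nM ICI-182,780, then dosed at 15 concentrations. After 22hr at 37C, ONE-Glo luminescence reports ERE-luciferase activity.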
Estrogen receptor (Homo sapiens), sequence (P03372 whole entry, looked up): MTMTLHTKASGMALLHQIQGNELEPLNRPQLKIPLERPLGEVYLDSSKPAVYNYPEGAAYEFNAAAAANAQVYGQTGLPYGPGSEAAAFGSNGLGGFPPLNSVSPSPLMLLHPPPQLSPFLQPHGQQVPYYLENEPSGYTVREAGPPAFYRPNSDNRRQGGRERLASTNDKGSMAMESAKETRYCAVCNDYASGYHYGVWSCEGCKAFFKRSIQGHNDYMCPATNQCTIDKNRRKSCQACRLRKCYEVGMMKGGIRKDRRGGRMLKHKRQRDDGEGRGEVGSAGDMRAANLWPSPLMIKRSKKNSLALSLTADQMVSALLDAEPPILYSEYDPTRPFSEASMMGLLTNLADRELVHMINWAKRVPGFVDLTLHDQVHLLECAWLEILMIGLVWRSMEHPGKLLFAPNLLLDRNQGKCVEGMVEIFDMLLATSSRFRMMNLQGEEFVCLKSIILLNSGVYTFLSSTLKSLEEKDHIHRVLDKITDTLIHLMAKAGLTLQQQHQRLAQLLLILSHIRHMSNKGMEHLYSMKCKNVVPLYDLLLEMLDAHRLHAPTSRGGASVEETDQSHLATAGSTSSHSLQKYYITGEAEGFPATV

Test [8] is described as follows: qHTS assay to identify small molecule agonists of the estrogen receptor alpha (ER-alpha) signaling pathway in the presence of an antagonist - cell viability counter screen (AID 1259386).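 Further: cells exposed to compounds for 22 h at 37 °C before the viability read; nearly all actives have a fitted effect of over 30% in size.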 Further: potency means the concentration at half of the fitted maximal effect. In short, it runs like this: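 Cells are starved of estrogens for 5 days in charcoal-stripped serum, seeded for 24hr and co-treated with ICI-182,780 (10.0nM final) and test compounds. After 22hr at 37C, viability is read as CellTiter-Fluor fluorescence.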

Test [9] addresses Progesterone receptor (Homo sapiens) (UniProt P06401). In words: qHTS assay to identify small molecule agonists of the progesterone receptor (PR) signaling pathway (AID 1346784; calls by dose curve; further: nearly all actives have a fitted effect of over 30% in size). In short, it runs like this:
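PR-UAS-bla HEK 293T cells carrying a UAS-driven beta-lactamase reporter were seeded in medium with 2% charcoal-stripped FBS, preincubated 6 hr at 37C, then exposed to compounds in DMSO for 16 hr; agonism was read by LiveBLAzer B/G FRET fluorescence.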

A short description of test [10]: qHTS assay to identify small molecule antagonists of the progesterone receptor (PR) signaling pathway - cell viability counter screen (AID 1346798). Further: series mostly up to about 92 µM; nearly all actives have a fitted effect of over 50% in size. The essentials:
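PR-UAS-bla HEK293T cells in medium with 2% charcoal-stripped FBS were treated with compounds plus R5020 for 16 hr at 37C. Cell viability was then read by CellTiter-Glo luminescence after 30 min at room temperature in the same wells.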

The nature of test [11]: qHTS assay to identify small molecule agonists of the progesterone receptor (PR) signaling pathway - cell viability counter screen (AID 1346799; calls by dose curve; further: nearly all actives have a fitted effect of over 45% in size). In short, it runs like this:
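PR-UAS-bla HEK293T cells, 3,000 per well in medium with 2% charcoal-stripped FBS, were preincubated 6 hr at 37C, then exposed to compounds for 16 hr; viability was read as CellTiter-Glo luminescence after 30 min at room temperature.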

A short description of test [12]: qHTS assay to identify small molecule agonists of the TGF-beta/Smad signaling pathway - cell viability counter screen (AID 1346829). Further: top concentration of the series differs between compounds; nearly all actives have a fitted effect of over 45% in size. In short, it runs like this:
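After overnight seating at 37 C and 5% CO2, reporter cells got compounds for 5 hr and FRET substrate for 2 hr; cell viability then came from CellTiter-Glo luminescence.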

Test [13] can be described thus: qHTS assay to identify small molecule agonists of the TGF-beta/Smad signaling pathway (AID 1346859; active means well fitted activation curve with a large enough effect in the signal ratio in the repeat runs, not every such curve was filed as active; the % refers to the signal ratio; further: series mostly up to about 77 µM). In short, it runs like this:
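HEK 293T cells stably carrying a beta-lactamase reporter driven by the Smad binding element were seeded overnight, exposed to DMSO-dissolved compounds for 5 hr at 37 C, 5% CO2, then loaded with FRET substrate for 2 hr at room temperature.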

The target of test [14] is Thyrotropin-releasing hormone receptor (Homo sapiens) (UniProt P34981). In words: qHTS assay to identify small molecule antagonists of the thyrotropin-releasing hormone receptor (TRHR) signaling pathway (AID 1346877; active means well fitted inhibition curve with a large enough effect in the repeat runs, not every such curve was filed as active; further: series mostly up to about 51 µM). In short, it runs like this: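 Cells (TRHR-HEK293) are plated and kept 18 h at 37 °C/5% CO2. A calcium-sensitive dye is added for 2 h, compound follows for 5 min at room temperature, and TRH is then given at 1 nM final.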
Thyrotropin-releasing hormone receptor (Homo sapiens), sequence (P34981 whole entry, looked up): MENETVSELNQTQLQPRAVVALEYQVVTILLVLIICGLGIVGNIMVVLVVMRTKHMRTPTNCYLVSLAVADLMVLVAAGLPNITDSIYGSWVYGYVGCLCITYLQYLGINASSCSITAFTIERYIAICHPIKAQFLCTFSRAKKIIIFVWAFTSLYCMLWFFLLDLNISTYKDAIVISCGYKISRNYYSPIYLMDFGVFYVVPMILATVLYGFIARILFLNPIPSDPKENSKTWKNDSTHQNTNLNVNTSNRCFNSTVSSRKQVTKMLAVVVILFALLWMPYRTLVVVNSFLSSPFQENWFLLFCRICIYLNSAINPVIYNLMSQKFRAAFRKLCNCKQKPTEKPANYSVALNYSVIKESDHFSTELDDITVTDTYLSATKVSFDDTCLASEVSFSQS

Test [15] shares this target. Briefly: qHTS assay to identify small molecule agonists of the thyrotropin-releasing hormone receptor (TRHR) signaling pathway (AID 1346891; calls by dose curve; further: series mostly up to about 58 µM). The essentials:
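TRHR-expressing HEK293 cells were plated 18 h at 37 °C/5% CO2, loaded with calcium dye 2 h at 37 °C, then given compound in DMSO; fluorescence was read kinetically for 3 min at 1 s intervals.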

Test [16] is described as follows: qHTS assay to identify small molecule agonists or antagonists of the thyroid stimulating hormone receptor (TSHR) signaling pathway - wild type cell line counter screen (AID 1259384; calls by dose curve). In short, it runs like this:
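Wild-type HEK293 cells were plated 18 h at 37 C/5% CO2, pin-dosed with compound plus Ro20-1724 medium, held 30 min at room temperature, then given cAMP-d2 and anti-cAMP-cryptate; fluorescence was read after 1 h. Fifteen concentrations, triplicate.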

Test [17] has as its target Thyrotropin receptor (Homo sapiens) (UniProt P16473). In words: qHTS assay to identify small molecule antagonists of the thyroid stimulating hormone receptor (TSHR) signaling pathway (AID 1259385; calls by dose curve; further: nearly all actives have a fitted effect of over 20% in size). In short, it runs like this: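 TSHR-HEK293 cells were plated and held 18 h at 37C/5% CO2, then given compound plus Ro20-1724 and stimulated with TSH at 1.5 ng/mL final. After 30 min at room temperature, cAMP was detected with cAMP-d2/anti-cAMP-cryptate (1 h) by fluorescence.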

Test [18] addresses Progesterone receptor (Homo sapiens) (UniProt P06401). In words: qHTS assay to identify small molecule antagonists of the progesterone receptor (PR) signaling pathway (AID 1346795; active means well fitted inhibition curve with a large enough effect in the signal ratio in the repeat runs, not every such curve was filed as active; the % refers to the signal ratio). The essentials: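 PR-UAS-bla HEK293T cells carrying a UAS-driven beta-lactamase reporter were plated in medium with 2% charcoal-stripped FBS and rested 6 hr at 37C. Compounds were added with 1 nM R5020 (final) for 16 hr, then FRET substrate loaded 2 hr at room temperature.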

Where “and” joins values, the source holds several entries; their conditions need not be identical. Identical values can stand only once. Results filed as inconclusive are left out. Calls of active or inactive are those of the source. Unless noted, the call rests on the fitted dose curve; in most records, active means well fitted curve in the direction sought with a large enough effect in the repeat runs; inconclusive means weak or mixed curves; inactive means no such curve, though single readings can be large; an effect the other way counts as inactive or inconclusive.

Progesterone receptor (Homo sapiens), sequence (P06401 whole entry, looked up): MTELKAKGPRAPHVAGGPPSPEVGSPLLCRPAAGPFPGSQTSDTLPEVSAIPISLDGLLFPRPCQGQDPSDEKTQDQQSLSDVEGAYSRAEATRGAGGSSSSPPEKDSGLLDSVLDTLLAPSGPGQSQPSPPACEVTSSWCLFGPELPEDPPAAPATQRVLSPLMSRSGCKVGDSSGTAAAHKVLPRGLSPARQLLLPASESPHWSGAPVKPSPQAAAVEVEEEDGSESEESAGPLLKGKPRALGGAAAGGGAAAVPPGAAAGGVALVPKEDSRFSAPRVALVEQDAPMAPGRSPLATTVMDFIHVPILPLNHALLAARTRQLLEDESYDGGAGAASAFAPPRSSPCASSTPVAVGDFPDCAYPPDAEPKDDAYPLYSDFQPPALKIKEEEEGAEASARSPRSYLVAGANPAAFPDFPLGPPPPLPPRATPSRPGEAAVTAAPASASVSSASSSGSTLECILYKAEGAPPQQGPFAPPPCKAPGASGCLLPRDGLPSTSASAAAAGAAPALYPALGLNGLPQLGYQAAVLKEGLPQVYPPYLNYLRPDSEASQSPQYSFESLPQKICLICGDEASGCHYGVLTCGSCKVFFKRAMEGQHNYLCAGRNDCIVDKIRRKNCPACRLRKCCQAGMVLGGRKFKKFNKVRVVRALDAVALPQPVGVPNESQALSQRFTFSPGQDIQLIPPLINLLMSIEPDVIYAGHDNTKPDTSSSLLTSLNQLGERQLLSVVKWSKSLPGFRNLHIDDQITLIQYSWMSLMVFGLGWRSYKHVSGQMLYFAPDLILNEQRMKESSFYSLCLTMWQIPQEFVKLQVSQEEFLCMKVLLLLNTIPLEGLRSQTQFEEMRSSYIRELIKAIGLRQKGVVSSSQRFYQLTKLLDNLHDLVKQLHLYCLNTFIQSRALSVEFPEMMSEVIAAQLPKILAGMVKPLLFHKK
Thyrotropin receptor (Homo sapiens), sequence (P16473 whole entry, looked up): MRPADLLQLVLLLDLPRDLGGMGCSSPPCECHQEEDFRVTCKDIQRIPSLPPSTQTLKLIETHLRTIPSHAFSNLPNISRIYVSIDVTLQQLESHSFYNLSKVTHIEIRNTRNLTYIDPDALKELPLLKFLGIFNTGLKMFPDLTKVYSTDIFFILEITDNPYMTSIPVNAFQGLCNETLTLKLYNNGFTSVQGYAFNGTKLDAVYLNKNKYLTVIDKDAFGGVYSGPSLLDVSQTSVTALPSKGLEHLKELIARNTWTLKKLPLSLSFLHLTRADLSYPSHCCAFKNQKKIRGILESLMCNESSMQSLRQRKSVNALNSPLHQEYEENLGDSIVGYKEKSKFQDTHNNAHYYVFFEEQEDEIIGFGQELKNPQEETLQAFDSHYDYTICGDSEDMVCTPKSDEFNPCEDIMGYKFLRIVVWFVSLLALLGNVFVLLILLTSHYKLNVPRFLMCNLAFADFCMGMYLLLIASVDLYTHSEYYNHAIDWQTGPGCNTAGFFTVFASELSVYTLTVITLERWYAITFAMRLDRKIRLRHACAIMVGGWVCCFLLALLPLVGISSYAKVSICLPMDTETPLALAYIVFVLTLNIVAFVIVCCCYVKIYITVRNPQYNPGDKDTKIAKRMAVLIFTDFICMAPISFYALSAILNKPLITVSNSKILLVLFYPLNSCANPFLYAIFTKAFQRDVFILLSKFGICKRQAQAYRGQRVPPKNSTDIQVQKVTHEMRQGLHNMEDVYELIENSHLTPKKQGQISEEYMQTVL

In the case of `CSc1nc(NC(C)C)nc(NC(C)C)n1`, in test [1], the Potency is 766 nM (active). Besides, the Potency result in test [2], in test [3], in test [4], in [5], in test [6] and in test [7] was “inactive” throughout. In addition, the Potency result in [8], in [9], in test [10], in test [11], in test [12] and in test [13] was “inactive” in each case. Also, the Potency entry in test [14] is “inactive”. Further, the outcome in [15] was inactive.

Consider `Cc1cccc(N=Nc2ccc(N(C)C)cc2)c1`, for which the Potency entry in test [1], in [2], in [3], in [6], in test [16] and in [17] was “inactive” each time. The Potency result in [9], in test [10], in test [11], in [12] and in [14] was “inactive” in each case. The Potency in test [4] is 39.2 µM (active) and 30.6 µM (active); in test [5], 31200 nM (active); in test [7], 247 nM (active) and 273 nM (active); in test [8], 24.8 µM (active) and 24.3 µM (active). For the same compound, the result in test [15] was inactive.

Consider `CC(C)Nc1nc(Cl)nc(NC(C)C)n1`, for which the Potency in [1] is 768 nM (active). Also, the Potency result in [2], in test [3], in test [4], in test [5], in [6] and in test [7] was “inactive” in each case. Also, the Potency result in [16], in test [17], in [8], in test [9], in [18] and in test [10] was “inactive” each time. The Potency entry in [11], in test [12] and in [14] was “inactive” in each case. In addition, the compound was classed as inactive in test [15].

As to `CCNCC`, the Potency result in [1], in test [2], in test [3], in test [4], in [5] and in test [6] was “inactive” in each case. The Potency result in [16], in test [17], in test [8], in [9], in [18] and in test [10] was “inactive” each time. Further, the Potency entry in test [11], in [12], in test [13] and in test [14] was “inactive” each time. Further, in [15], the compound was classed as inactive.

(Values after PubChem BioAssay (Tox21).)
